This is part of a sample that, as a whole, favours compounds with a hit. Of some 83,000 tested, about 20% had one in any assay.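 The endpoint reported here, percent growth, reads 100 for growth as untreated, 0 for no net growth and -100 for all cells dead.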 Unmarked numbers belong to inactive results. The source made the active and inactive calls. The calls were made as follows: active = growth percent below 10; inactive = the rest.

Holding throughout (assay): NCI-60 one-dose screen, 48 h (100 = growth as untreated, 0 = no growth, -100 = all killed)
The subject of one assay is RPMI-8226 leukemia. The conditions noted are these: 10 µM unless noted.
The test system of another assay is OVCAR-8 ovarian. The conditions noted are these: 10 µM unless noted.
For another assay, the system named is OVCAR-5 ovarian. As to conditions: 10 µM unless noted.
The test system of a further assay is OVCAR-4 ovarian. The conditions noted are these: 10 µM unless noted.
The next assay has as its system IGROV1 ovarian. As to conditions: 10 µM unless noted.
In another assay the test system is OVCAR-3 ovarian. As to conditions: 10 µM unless noted.
A further assay relates to HS 578T breast. As to conditions: 10 µM unless noted.
For the next assay, the system named is T-47D breast. The conditions noted are these: 10 µM unless noted.
A further assay deals with BT-549 breast. The conditions noted are these: 10 µM unless noted.
The test system of another assay is MDA-MB-435 melanoma. As to conditions: 10 µM unless noted.
The next assay relates to SW-620 colon. As to conditions: 10 µM unless noted.
Another assay concerns MCF7 breast. As to conditions: 10 µM.
For a further assay, the system named is HCT-116 colon. The conditions noted are these: 10 µM unless noted.
Another assay relates to HCC-2998 colon. The conditions noted are these: 10 µM unless noted.
For another assay, the system named is KM12 colon. As to conditions: 10 µM unless noted.
In the next assay the test system is SK-OV-3 ovarian. As to conditions: 10 µM unless noted.
The next assay deals with NCI/ADR-RES ovarian. The conditions noted are these: 10 µM unless noted.

`COC(=O)/C(CCC=C(C)C)=C1\[C@@H](OC(C)=O)C[C@@]2(C)[C@H]1C[C@@H](O)[C@H]1[C@@]3(C)CC[C@H](NCc4ccccc4)[C@@H](C)[C@@H]3CC[C@@]12C`: the growth was 16.9% in the assay with RPMI-8226 leukemia; 76.1% in the assay on OVCAR-8 ovarian; 88.7% with OVCAR-5 ovarian; 61.2% in the assay with OVCAR-4 ovarian; 70.3% in the assay on IGROV1 ovarian; 69.6% in the assay with OVCAR-3 ovarian. In addition, the growth is 67.3% in the assay with HS 578T breast; 62.3% in the assay on T-47D breast; 76.2% with BT-549 breast; 75.7% with MDA-MB-435 melanoma; 63.5% in the assay with SW-620 colon; 49.5% with MCF7 breast. In addition, the growth is 20.2% in the assay on HCT-116 colon, 72.8% with HCC-2998 colon and 72.9% with KM12 colon.
Take `CCOC(=O)c1c(Cl)c2c(n1Cc1ccccc1)-c1oncc1CCC2`: the growth in the assay on RPMI-8226 leukemia is 50.6%; in the assay with OVCAR-8 ovarian, 84.3%; in the assay on OVCAR-5 ovarian, 95.3%; in the assay on SK-OV-3 ovarian, 95.2%; in the assay with IGROV1 ovarian it was 75.1%; with OVCAR-3 ovarian, 39.5%. In addition, the growth in the assay on HS 578T breast is 69.7%; with NCI/ADR-RES ovarian, 43.5%; with T-47D breast, 80.7%; in the assay on BT-549 breast it was 87.6%; with MDA-MB-435 melanoma, -12.9% (active); in the assay with SW-620 colon, 39.5%. In addition, the growth is 37.5% in the assay with MCF7 breast, 50.3% with HCT-116 colon, 61.8% with HCC-2998 colon and 53.1% in the assay with KM12 colon.
Consider `CCCCCCCCCCCCCCn1cc(C2=C(c3coc4ccc(OC)cc34)C(=O)NC2=O)c2ccccc21`, for which the growth was 122% in the assay on RPMI-8226 leukemia; 91.8% in the assay with OVCAR-8 ovarian; 93.8% in the assay with OVCAR-5 ovarian; 102% in the assay with OVCAR-4 ovarian; 81.6% in the assay with IGROV1 ovarian; 98.5% with HS 578T breast. For the same compound, the growth is 98.9% in the assay with NCI/ADR-RES ovarian; 96.2% with T-47D breast; 91.1% in the assay with BT-549 breast; 97.6% with MDA-MB-435 melanoma; 89.2% in the assay on SW-620 colon; 88.5% in the assay with MCF7 breast. The growth in the assay with HCT-116 colon was 78%; in the assay with KM12 colon it was 98%.
Turning to `COc1cc(/C=C/C(=O)c2ccc(Nc3nc(NCCO)nc(N4CCOCC4)n3)cc2)cc(OC)c1OC`, the growth with RPMI-8226 leukemia was -21% (active); in the assay with OVCAR-8 ovarian it was 11.6%; in the assay with OVCAR-5 ovarian, 34%; in the assay on OVCAR-4 ovarian, 23.9%; in the assay on IGROV1 ovarian, 20.6%; with OVCAR-3 ovarian, 2.88% (active). The growth is 9.53% (active) with HS 578T breast; 32.1% in the assay on T-47D breast; 10.1% in the assay with MDA-MB-435 melanoma; 7.8% (active) with SW-620 colon; 3.22% (active) in the assay on MCF7 breast; 9.47% (active) in the assay with HCT-116 colon. Further, the growth in the assay with HCC-2998 colon is 20%; in the assay with KM12 colon it was 7.4% (active).
Turning to `O=c1c(-c2nc3ccccc3[nH]2)cc2ccccc2n1Cc1cn(Cc2ccc(F)cc2)nn1`, the growth in the assay on RPMI-8226 leukemia is 16.7%; in the assay with OVCAR-8 ovarian, 28.5%; with OVCAR-5 ovarian, -20.5% (active); in the assay on OVCAR-4 ovarian, 43.5%; in the assay with IGROV1 ovarian, 9.95% (active); in the assay with HS 578T breast, -6.42% (active). The growth is 31.7% in the assay with NCI/ADR-RES ovarian; 42.3% in the assay with T-47D breast; 22.4% in the assay on BT-549 breast; -37% (active) in the assay on MDA-MB-435 melanoma; 22.1% in the assay with SW-620 colon; 14.5% in the assay with MCF7 breast. Besides, the growth was -13.5% (active) with HCT-116 colon, -14.5% (active) in the assay on HCC-2998 colon and 9.74% (active) in the assay on KM12 colon.
For `COc1cc(CNC(=O)Cc2ccccc2)ccc1OCc1cn(-c2ccc(F)cc2)nn1`, the growth with RPMI-8226 leukemia is 89.8%; with OVCAR-8 ovarian, 95.5%; in the assay with OVCAR-5 ovarian, 108%; in the assay on OVCAR-4 ovarian it was 78.2%; in the assay with IGROV1 ovarian, 106%; with HS 578T breast it was 99.1%. The growth with NCI/ADR-RES ovarian was 94.7%; in the assay on T-47D breast, 94.7%; in the assay with BT-549 breast it was 99.8%; with MDA-MB-435 melanoma, 98.4%; in the assay with SW-620 colon, 109%; in the assay with MCF7 breast, 91.8%. For the same compound, the growth in the assay on HCT-116 colon was 102%; with HCC-2998 colon, 106%; in the assay on KM12 colon it was 108%.
With `COC(=O)c1c2c(c(C)[n+]([O-])c1C)C(=O)C(NCc1ccc(Br)cc1)=CC2=O`, the growth is 47.6% in the assay on RPMI-8226 leukemia; 4.52% (active) in the assay on OVCAR-8 ovarian; 69.1% with OVCAR-5 ovarian; -27% (active) in the assay on OVCAR-4 ovarian; 5.51% (active) with IGROV1 ovarian; -21.5% (active) in the assay with OVCAR-3 ovarian. In addition, the growth is 82.4% in the assay on HS 578T breast; 20.5% in the assay with T-47D breast; 62.3% in the assay with BT-549 breast; -77.4% (active) in the assay on MDA-MB-435 melanoma; 5.24% (active) in the assay with SW-620 colon; -20.1% (active) with MCF7 breast. Besides, the growth in the assay on HCT-116 colon was 1.37% (active); with KM12 colon it was 15.2%.
Turning to `CCOc1cc(Cl)c(C(C)NC(=O)c2cccc(OC)c2)cc1OCC` (centres undefined), the growth in the assay with RPMI-8226 leukemia was -6.93% (active); with OVCAR-8 ovarian, -19.9% (active); in the assay with OVCAR-5 ovarian, 30.2%; in the assay with SK-OV-3 ovarian, 35.4%; in the assay with IGROV1 ovarian, 28.2%; in the assay with OVCAR-3 ovarian it was -82.5% (active). Also, the growth in the assay with HS 578T breast was 18%; in the assay with NCI/ADR-RES ovarian it was 1.86% (active); in the assay with T-47D breast, 13.5%; with BT-549 breast it was -27.7% (active); in the assay on MDA-MB-435 melanoma, -28.6% (active); in the assay with SW-620 colon it was -50.9% (active). Also, the growth with MCF7 breast was 3.38% (active); in the assay with HCT-116 colon, -57.5% (active); in the assay with HCC-2998 colon, -85.1% (active); with KM12 colon, 0.624% (active).
Consider `Cc1ccc(C2CC(c3ccc(Nc4nc(NCCO)nc(Nc5ccc(Cl)cc5)n4)cc3)=NN2c2cc(Cl)cc(Cl)c2)cc1` (centres undefined), for which the growth with RPMI-8226 leukemia was 101%; in the assay on OVCAR-8 ovarian, 97.4%; in the assay with OVCAR-5 ovarian, 94.2%; in the assay on OVCAR-4 ovarian it was 102%; in the assay with IGROV1 ovarian, 87.8%; in the assay on HS 578T breast, 68.3%. Besides, the growth with NCI/ADR-RES ovarian is 105%; in the assay on T-47D breast, 94.5%; in the assay on BT-549 breast, 95.9%; with MDA-MB-435 melanoma it was 98.8%; with SW-620 colon, 101%; in the assay on MCF7 breast it was 88.2%. Besides, the growth was 103% in the assay with HCT-116 colon, 111% in the assay with HCC-2998 colon and 103% in the assay on KM12 colon.
In the case of `Nc1nc(-c2ccccc2Br)nn1-c1nc2ccccc2s1`, the growth is 102% in the assay on RPMI-8226 leukemia; 97.6% with OVCAR-8 ovarian; 98% with OVCAR-5 ovarian; 101% in the assay with OVCAR-4 ovarian; 108% in the assay with OVCAR-3 ovarian; 104% in the assay on HS 578T breast. The growth is 105% with NCI/ADR-RES ovarian; 105% in the assay on T-47D breast; 100% with BT-549 breast; 95% in the assay on MDA-MB-435 melanoma; 104% in the assay on SW-620 colon; 78.4% in the assay with MCF7 breast. For the same compound, the values for the growth in the assay with HCT-116 colon, in the assay on HCC-2998 colon and in the assay with KM12 colon were 103%, 110% and 101%, respectively.

The values above are taken from PubChem BioAssay (NCI).
